ADAM17 inh: inhibits human ADAM17 | P78536 | recombinant ADAM17, EDANS/DABCYL FRET peptide cleavage | inhibition, % at 6.95 µM | hit rate 0.83% among 370,000 | AID 720648;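 active = inhibition above the mean of compounds lying between control limits plus 3 SD, set per campaign, cut at about 8.5% in these data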;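 also: 0% = DMSO-only wells as the low control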
Target sequence (P78536 215-824 limits assumed): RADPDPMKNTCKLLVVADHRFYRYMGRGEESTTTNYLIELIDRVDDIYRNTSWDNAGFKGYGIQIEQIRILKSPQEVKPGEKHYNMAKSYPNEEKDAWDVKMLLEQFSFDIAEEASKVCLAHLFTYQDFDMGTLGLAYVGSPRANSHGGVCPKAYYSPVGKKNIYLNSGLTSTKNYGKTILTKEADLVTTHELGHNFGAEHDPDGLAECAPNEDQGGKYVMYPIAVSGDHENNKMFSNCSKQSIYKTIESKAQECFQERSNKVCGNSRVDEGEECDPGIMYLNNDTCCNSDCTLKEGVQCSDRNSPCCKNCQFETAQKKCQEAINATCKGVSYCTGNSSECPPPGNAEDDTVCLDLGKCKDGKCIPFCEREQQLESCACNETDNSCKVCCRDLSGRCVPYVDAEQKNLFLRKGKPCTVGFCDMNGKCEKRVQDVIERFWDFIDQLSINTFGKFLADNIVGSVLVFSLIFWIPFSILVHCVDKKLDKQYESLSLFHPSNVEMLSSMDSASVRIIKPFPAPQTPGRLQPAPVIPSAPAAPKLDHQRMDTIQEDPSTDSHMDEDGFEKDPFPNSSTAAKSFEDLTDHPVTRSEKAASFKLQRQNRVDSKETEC
Rce1 inhib: inhibitors of yeast Ras-converting enzyme | calls only | hit rate 0.27% among 290,000 | AID 2563 | Q03530 | yeast membranes, quenched prenylated peptide cleavage fluorescence;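 active = fall in fluorescence gain of 50% or more versus controls, with final raw signal at or below 3038400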;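 also: plate controls were neutral control wells for no effect and wells lacking membranes for full effect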
ADAM10 inh: ADAM10 inhibition, QFRET primary screen. recombinant ADAM10, EDANS/DABCYL FRET peptide cleavage, 3 h. inhibition, % at 7 µM. hit rate 0.62% among 370,000. AID 720582;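 active = inhibition above a per-campaign cutoff equal to the mean of compounds falling between control-based bounds plus 3 SD, cut at about 20% in these data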;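 also: 0% = DMSO wells while the 100% control is not disclosed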
PLCg1 inh: inhibitors of human phospholipase C gamma1. hit rate 0.84% among 370,000. AID 720700. inhibition, % at 12.2 µM. purified PLC-gamma1, fluorogenic substrate, fluorescence; in the data active = inhibition above about 9.5%
PLC-beta3 inh: PLC-beta3 (human) inhibition, primary screen; Q01970; Purified PLC-beta3, fluorogenic substrate, fluorescence; inhibition, % at 12.2 µM; hit rate 0.18% among 370,000; AID 720704; in the data active = inhibition above about 11%;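 also: 0% = median of compound wells on plate and 100% = full blocker control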
Numbers without * were called inactive; i = inactive; . = not tested or not shown; + = active, no number. Most compounds without a hit are left out; they make up all but 2.1% or so of the library.

SMILES	ADAM17 inh	Rce1 inhib	ADAM10 inh	PLCg1 inh	PLC-beta3 inh
COc1ccc(-c2csc(NC(=O)C3CCCCN3S(=O)(=O)c3ccccc3)n2)cc1 (configuration not stated)	10.2*	i	14.5	6.0	3.0
Cc1cc(C(N)=O)nn1-c1c(Cl)cc(Cl)cc1Cl	0.2	i	4.6	2.2	-3.4
Cc1ccc2nc(NC(=O)C3CCN(S(=O)(=O)c4cccs4)CC3)sc2c1	5.7	i	21.3*	1.9	1.8
CCOC(=O)C1=C(C)NC(=S)NC1c1ccc(OCC(=O)N2CCCCC2)cc1 (configuration not stated)	-0.8	i	-17.1	-0.6	-8.2
C[C@H](CO)N1C[C@H](C)[C@@H](CN(C)C(=O)c2ccc3ccn(C)c3c2)OCc2cn(nn2)CCCC1=O	-4.4	.	-12.3	0.7	-0.3
O=C(O)c1ccc(N/N=C/c2ccc(-c3ccccc3Cl)o2)cc1	-10.1	+	-18.0	-157.4	-220.4
COCc1cc(C)n(CC(=O)NCc2ccccc2)c(=O)c1C#N	-44.9	+	-158.8	-6.9	-10.6
COc1ccc(NC(=O)c2cc(-c3cc(Cl)ccc3OC)n[nH]2)c(C)c1	1.2	.	-2.3	2.5	-2.9
CCN(CC)S(=O)(=O)c1ccc(NC(=O)Nc2cccc(C(F)(F)F)c2)cc1	13.6*	i	39.1*	0.7	1.3
O=C(NCC(c1ccco1)N1CCN(c2ccccc2F)CC1)C(=O)NC1CCCCC1 (configuration not stated)	5.6	i	-0.9	9.5*	2.0
CC(C)c1cccc(OCC(=O)Nc2ccc(S(=O)(=O)Nc3ccccn3)cc2)c1	-3.3	+	-3.3	-4.7	-15.5
CC1CCN(C(=O)c2cc3nc(-c4ccccc4)cc(-c4ccccc4)n3n2)CC1	-7.6	+	-21.6	-40.0	-62.5
COC(=O)C1=C(C)N(Cc2ccc(C(F)(F)F)cc2)C(=NCc2ccccc2C(F)(F)F)NC1c1ccccc1C(F)(F)F (configuration not stated)	-6.0	.	-2.7	-1.0	-2.1
Cc1cccc(C)c1NC(=O)C1(C)CSCC(=O)N1CCOc1ccccc1 (configuration not stated)	7.0	.	2.2	12.3*	11.1*
COC(=O)C1=C(C)N(C)C(=NCc2ccc(OC)cc2)NC1c1cccc(C(F)(F)F)c1 (configuration not stated)	2.8	.	-1.4	1.1	3.3
O=C1C2C3c4ccccc4C(c4ccccc43)C2C(=O)N1Cc1ccccn1 (configuration not stated)	-3.9	i	2.2	1.9	0.5
COC(=O)C1=C(C)N(Cc2ccccc2C(F)(F)F)C(=NCc2ccc3c(c2)OCO3)NC1c1ccccc1C(F)(F)F (configuration not stated)	6.5	.	4.9	3.8	10.8*
O=C(O)CSCC(=O)Nc1ccc(-c2nc3ccccc3s2)cc1	-362.6	+	i	-213.2	-323.9
CCOc1c(Cl)cc(CNCC(C)C)cc1OC	-4.9	i	4.2	-2.2	0.8
COc1cccc(-c2c[nH]c(=O)[nH]c2=O)c1	0.2	i	9.3	1.5	0.7
CN(CC(=O)Nc1ccccc1Cl)C(=O)CN1C(=O)C2CC=CCC2C1=O (configuration not stated)	-6.1	.	-3.2	-0.8	-1.1
COC(=O)C(C(=O)OC)[C@@H]1C=C[C@H](C[N+](=O)[O-])N(C(C)=O)C1	-2.0	.	-0.2	11.8*	3.5
Cc1ccc(CN2CC(C(=O)N3CCN(S(=O)(=O)c4cccc(F)c4)CC3)CC2=O)cc1 (configuration not stated)	-1.1	i	4.3	0.8	3.9
O=C(CSc1nnc(CNc2ccc(F)cc2)o1)N1c2ccccc2Sc2ccccc21	8.4	i	24.1*	1.9	2.0
COc1cccc(C(=O)Nc2cc(S(=O)(=O)N3CCOCC3)ccc2N2CCOCC2)c1	-1.8	.	3.7	-1.6	-8.5
SMILES	ADAM17 inh	Rce1 inhib	ADAM10 inh	PLCg1 inh	PLC-beta3 inh
COc1ccc(Cn2c(N)c(S(=O)(=O)c3cccs3)c3nc4ccccc4nc32)cc1	-37.5	+	-115.6	-47.9	-66.7
CC(C)=CCC/C(C)=C/CN(CC(C)O)CC(C)O (configuration not stated)	-3.9	i	10.0	3.3	4.7
CCCN1CNC(=S)N(c2ccccc2OCC)C1	-0.5	i	11.0	4.5	1.9
Cc1ccc(NC(=O)CCSc2nnnn2-c2ccc3c(c2)OCO3)cc1C	4.4	i	7.2	3.7	0.8
CC(=O)C[C@@H](O)CC(=O)[C@H]1OC(=O)CC/C=C\Cc2ccccc21	-1.7	.	-5.5	-6.3	-12.3
O=C(C1=C[C@H](c2csc3ccccc23)C[C@H](OCc2ccc(CO)cc2)O1)N1CCN(Cc2ccc3c(c2)OCO3)CC1	8.4	i	21.5*	3.8	1.2
CCN1C(=O)[C@H]2[C@@H](c3ccc(-c4ccc(F)cc4)c(OC)c3)N3CCCC[C@@]3(C(=O)OC)[C@H]2C1=O	8.6*	.	7.3	2.1	-0.7
CCN=C1NC(c2ccc(C(F)(F)F)cc2)C(C(=O)OC)=C(C)N1Cc1ccccc1C(F)(F)F (configuration not stated)	-3.8	.	-13.5	0.9	0.0
Cc1cc(C(=O)N/N=C/c2c3ccccc3cc3ccccc23)n[nH]1	0.1	+	-19.4	-25.9	-48.1
O=C(COC(=O)c1ccccc1Cc1ccccc1)NC1CCS(=O)(=O)C1 (configuration not stated)	0.0	+	1.5	0.7	-5.2
Clc1ccccc1NCSC1=NCCS1	-4.6	.	-4.0	1.4	0.0
CCO[C@@H]1OC(C(=O)N2CCN(Cc3ccccc3)CC2)=C[C@H](C)[C@H]1CCCO	-6.3	i	-11.5	1.3	0.8
CCN(CC)CCCN(Cc1cc2cc3c(cc2[nH]c1=O)OCO3)C(=S)NCCCN(C)C	-108.1	+	i	-23.9	-31.0
Cc1ccc(N2C(=O)C3C(C2=O)N2C(c4cccs4)C4C(=O)N(c5ccc(C)cc5)C(=O)C4N2C3c2cccs2)cc1 (configuration not stated)	13.0*	i	12.1	8.6	-18.5
COC(=O)c1sc2nc(N3CCCCC3)c3c(c2c1N)CCCC3	-24.6	i	-117.1	-70.1	-110.7
COC(=O)[C@]12C[C@H](CC(=O)NCCC(C)C)C(=O)N(Cc3ccc4c(c3)OCO4)C1=C[C@H](C(C)(C)C)O[C@@H]2C	1.4	.	10.6	-1.1	4.2
CC(=O)Nc1ccc(S(=O)(=O)Nc2cccc(-c3nc4ccccc4o3)c2)cc1	-1.0	+	-5.6	-29.3	-35.2
COc1ccccc1NC(=O)Cc1nnc(SCC(=O)Nc2nccs2)n1C	-0.9	+	2.9	3.4	-2.4
CS(=O)(=O)Nc1ccccc1C(=O)Nc1cccc(Cl)c1	-12.2	+	-28.9	-43.8	-43.1
COc1ccc(NC(=O)/C(C#N)=C\c2ccc(-c3cccc(C(=O)O)c3C)o2)cc1	1.6	i	3.4	0.1	-3.6
O=C(COc1ccccc1)Nc1cccc(-c2nc3cc4ccccc4cc3[nH]2)c1	-427.1	+	i	i	i
COc1ccccc1N1CCN(C(=O)c2coc(=O)c(Br)c2)CC1	-246.1	+	i	-145.2	-194.4
CC1(C)CC(=O)N(CC(=O)N2CCN(Cc3ccc4c(c3)OCO4)CC2)c2ccccc2S1(=O)=O	-2.6	.	-1.2	-0.1	-0.7
CCN(C(=O)c1ccco1)c1nc(CC(=O)Nc2ccc(Cl)cc2)cs1	2.3	.	2.1	-2.3	-1.7
O=C(OCc1ccccc1)N(CCCCN(CCCNCc1ccccc1)C(=O)OCc1ccccc1)CCCNCc1ccccc1	1.4	.	1.0	10.0*	4.5

Compound activity: PubChem BioAssay, several laboratories
